Assay outcomes as filed in PubChem.
CHT allo act: CHT positive allosteric modulators, primary screen, cell-based, membrane potential dye, choline EC20; B-score at 10 µM; CHT-expressing cells; stronger effect = higher value; LV-AA mutant CHT in HEK293 cells; hit rate 0.49% among 310,000;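 active = initial fluorescence not abnormally high and integrated response B-score, plate-corrected, over 3 SD above library mean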
TMEM16A act: TMEM16A chloride channel activators or potentiators, primary screen, cell-based, HTS | Anoctamin-1 (Mus musculus), Q8BHY3 | hit rate 0.3% among 340,000 | HEK293 TMEM16A/YFP-H148Q/I152L, iodide quench fluorescence; stronger effect = lower value | B-score at 10 µM;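 active = fluorescence-ratio B-score plate-corrected deviation score at least 3 library SD below zero, with starting fluorescence score within 5 deviations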;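 note: channel opened by trigger with iodide after compound preincubation; score built on the fluorescence ratio of max minus min over baseline; more negative score means more quench and so TMEM16A activation or potentiation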
CHT block: inhibitors of human choline transporter CHT; CHT-expressing cells, membrane potential dye, choline response; stronger effect = lower value; B-score at 10 µM; High affinity choline transporter 1 (Homo sapiens), Q9GZV3; hit rate 0.86% among 310,000; AID 488975, 2010;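 active = B-score over 3 SD under the library average, and starting fluorescence ratio not unusually high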;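 note: choline stimulus applied at its EC90 after an EC20 pre-addition; B-score computed on integrated fluorescence ratio after choline addition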
Kir21 block: inhibitors of mouse Kir2.1 inward-rectifier potassium channel; Inward rectifier potassium channel 2 (Mus musculus), P35561; HEK293-Kir2.1, FluxOR thallium flux fluorescence; stronger effect = lower value; B-score at 10 µM; hit rate 0.85% among 310,000;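 active = fluorescence ratio B-score at or below minus 3 SD of library scores, with starting-brightness B-score within 2 SD, cut at about -4.2 in these data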;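 note: channel flux triggered by added potassium and thallium sulfate stimulus; B-score of peak minus minimum fluorescence over baseline after thallium stimulus; more negative B-score means stronger Kir2.1 block with less thallium influx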
Target sequence (P35561 whole entry, looked up): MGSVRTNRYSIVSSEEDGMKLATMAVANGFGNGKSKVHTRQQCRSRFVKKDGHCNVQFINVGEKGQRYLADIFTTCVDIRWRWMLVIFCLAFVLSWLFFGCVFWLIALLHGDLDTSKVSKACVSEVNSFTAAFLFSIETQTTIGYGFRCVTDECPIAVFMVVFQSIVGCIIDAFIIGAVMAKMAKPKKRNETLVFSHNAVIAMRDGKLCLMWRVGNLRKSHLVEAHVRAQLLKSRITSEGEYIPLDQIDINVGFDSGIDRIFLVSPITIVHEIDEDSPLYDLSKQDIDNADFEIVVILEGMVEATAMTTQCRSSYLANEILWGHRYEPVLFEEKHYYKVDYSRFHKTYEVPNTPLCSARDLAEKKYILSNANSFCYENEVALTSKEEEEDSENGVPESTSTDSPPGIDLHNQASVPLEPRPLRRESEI
GPR7 antag: GPR7 receptor antagonists, primary screen, cell-based, fluorescence, single concentration. GPR7-expressing cells, fluorescence antagonist assay. inhibition, % at 4.4 µM. hit rate 1.1% among 290,000. AID 1861, 2009; in the data active = inhibition above about 16%, passing the limit was not always enough;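 note: cells stimulated with the agonist NPW; 0% = agonist with vehicle and 100% = vehicle without agonist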
ANO1 block: TMEM16A chloride channel inhibitors, primary screen, cell-based, HTS; Anoctamin-1 (Mus musculus), Q8BHY3; hit rate 1.2% among 310,000; HEK293 TMEM16A/YFP iodide influx fluorescence, ionomycin; normalized B-score (activity score, 25-100; higher = stronger inhibition) at 10 µM;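 active = ratio plate-corrected score three or more library SD toward inhibition, starting fluorescence score within five deviations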;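 note: score derived from kinetic fluorescence span divided by baseline fluorescence per well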
CHT activ conf: CHT activators, confirmation, cell-based, membrane potential dye, duplicate. shares compounds with CHT allo act. CHT-expressing cells, membrane potential dye fluorescence (FDSS); % of choline EC20–EC90 response window; HEK293 expressing CHT LV-AA mutant; choline added at its EC20. activation, % at 10 µM. hit rate 91% among 2,500. AID 504833, 2011;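 active = primary screen active, with duplicate mean activation above negative control mean plus 3 SD, cut at about 11% in these data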
HEK293 MP dye: membrane potential response in parental HEK293 cells, counter-screen for CHT activator project, cell-based, membrane potential dye; AID 623908, 2012; hit rate 62% among 2,500; membrane potential dye fluorescence (FDSS); measured after EC20 choline addition; ratio readout change at 10 µM, hits read low; shares compounds with CHT allo act;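 active = duplicate-averaged ratio beyond 3 SD from buffer wells, up or down, though filed actives are nearly all decreases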
* marks the source's active call; other numbers are inactive results; i = inactive; . = no result given. A selection: hits, their analogues and other compounds. The true share with any hit is near 3.7%.

SMILES	CHT allo act	TMEM16A act	CHT block	Kir21 block	GPR7 antag	ANO1 block	CHT activ conf	HEK293 MP dye
Cc1cc(Nc2cccc([N+](=O)[O-])c2)c2cccc(C)c2n1	i	i	i	-0.66	-4.6	i	42.0*	-52.3*
CCOC(=O)c1sc2nc3n(c(=O)c2c1C)CCC3	i	i	i	-0.1	-9.8	i	.	.
CN(C)CC(CCCCC(CN(C)C)C(=O)c1ccccc1)C(=O)c1ccccc1 (stereo unspecified)	8.37*	i	i	0.12	-4.3	i	29.2*	i
Cc1cc(C)c2[nH]c(=O)c(C(c3nnnn3CC3CCCO3)N3CCCC(C)C3)cc2c1 (stereo unspecified)	7.28*	i	i	1.36	0.0	i	5.1	i
Cc1cccc(CS(=O)(=O)c2ncc(Cl)c(C(=O)NCc3ccccc3)n2)c1	i	i	i	-0.5	11.4	i	.	.
c1cc2c3c(cccc3c1)C(N1CCOCC1)=N2	8.55*	i	i	-0.4	-4.1	i	56.2*	-67.7*
COc1ccc(N2CCc3c(C)nc4c(OC)cccc4c32)cc1	i	i	i	-0.6	5.8	i	33.4*	-55.9*
Cc1[nH]nc(C(=O)NN=Cc2ccccc2Cl)c1N=NN(C)C	.	i	.	.	.	.	.	.
O=C(NC1CCCN(Cc2ccccc2F)C1)c1cccs1 (stereo unspecified)	i	i	i	-0.38	-1.8	i	.	.
O=C(N=c1ccn(-c2nc3ccccc3nc2NS(=O)(=O)c2ccccc2)cc1)c1cccs1	i	i	i	0.52	-2.9	i	.	.
COc1cc(-c2noc(C)c2C#Cc2ccccn2)cc(OC)c1OC	9.48*	i	i	0.21	11.7	i	30.3*	i
NC(=O)c1cc2cc(Cc3ccccc3Cl)ccc2oc1=O	i	i	i	0.47	1.1	i	.	.
CCOC(=O)c1cnn(-c2sc(C(=O)OCC)c(C)c2C(=O)OCC)c1N	6.56*	i	i	-1.36	0.2	100*	-3.1	i
Cc1cc(C(=O)CSc2nncs2)c(C)n1-c1c(C)n(C)n(-c2ccccc2)c1=O	i	i	i	0.57	-10.3	i	.	.
COc1ccc(S(=O)(=O)N(C)c2ccc(C(=O)NCC3CCCO3)cc2)cc1OC (stereo unspecified)	i	i	i	-0.83	-13.6	i	.	.
CN1C(=O)CSC1=S	i	i	i	-1.51	-11.6	i	.	.
COCCc1nc2ccc(C(=O)N(C)Cc3cccc(-n4nc(C)cc4C)c3)cc2o1	i	i	i	-1.97	-14.6	i	.	.
COc1ccc(CNc2nc(NCc3ccc(OC)cc3)n(S(C)(=O)=O)n2)cc1	i	i	i	-2.36	-6.0	i	.	.
C/C(=N\NC(=O)Cn1nc(C)cc1C)c1ccc([N+](=O)[O-])cc1	i	i	i	0.02	-10.8	i	.	.
CCN(CC)CCSc1nnc2c3ccccc3n(CCc3ccccc3)c2n1	8.54*	i	i	-1.23	10.1	i	31.2*	-35.3*
COc1ccc(C(CNC(=O)C(CC(C)C)NS(=O)(=O)c2ccc(C)cc2)N2CCOCC2)cc1 (stereo unspecified)	i	i	i	0.81	.	i	.	.
Cn1c(=O)c2c(nc(CN3CCCCC3)n2CCc2ccccc2)n(C)c1=O	12.3*	i	i	0.4	4.8	i	47.4*	i
CN(C)CCNC(=O)c1ccc(COCC(F)(F)F)cc1	i	i	i	-0.48	-14.3	i	.	.
